Assay results reported in PubChem BioAssay.
The source made the active and inactive calls.

Experiments:
[1] = anti-His antibody binders, primary screen, artefact control for SMM control protein annotation, biochemical, small-molecule microarray, 635 nm fluorescence (AID 1128); settings: anti-His Alexa647 antibody binding, higher = more signal;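 note: score merges feature fluorescence with signal-to-noise for each printed compound spot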
[2] = system: Human papillomavirus type 1a E7 protein (residues 1-88); assay: HPV1a E7 small-molecule binders, primary screen, biochemical, small-molecule microarray, residues 1-88, 635 nm (AID 1129); settings: small-molecule microarray binding, fluorescence 635 nm; higher = more signal
[3] = molecular target: Focal adhesion kinase 1 (Homo sapiens) (UniProt Q05397); assay: small-molecule microarray binders of FAK, primary screen, biochemical, 635/667 nm fluorescence, BSA, DTT (AID 1130); settings: PTK2 binding, 635 nm fluorescence, higher = more signal;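 note: composite of spot emission at 667 nm and signal to noise over triplicate slides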
Sequence of Focal adhesion kinase 1 (Homo sapiens) (Q05397 whole entry, looked up): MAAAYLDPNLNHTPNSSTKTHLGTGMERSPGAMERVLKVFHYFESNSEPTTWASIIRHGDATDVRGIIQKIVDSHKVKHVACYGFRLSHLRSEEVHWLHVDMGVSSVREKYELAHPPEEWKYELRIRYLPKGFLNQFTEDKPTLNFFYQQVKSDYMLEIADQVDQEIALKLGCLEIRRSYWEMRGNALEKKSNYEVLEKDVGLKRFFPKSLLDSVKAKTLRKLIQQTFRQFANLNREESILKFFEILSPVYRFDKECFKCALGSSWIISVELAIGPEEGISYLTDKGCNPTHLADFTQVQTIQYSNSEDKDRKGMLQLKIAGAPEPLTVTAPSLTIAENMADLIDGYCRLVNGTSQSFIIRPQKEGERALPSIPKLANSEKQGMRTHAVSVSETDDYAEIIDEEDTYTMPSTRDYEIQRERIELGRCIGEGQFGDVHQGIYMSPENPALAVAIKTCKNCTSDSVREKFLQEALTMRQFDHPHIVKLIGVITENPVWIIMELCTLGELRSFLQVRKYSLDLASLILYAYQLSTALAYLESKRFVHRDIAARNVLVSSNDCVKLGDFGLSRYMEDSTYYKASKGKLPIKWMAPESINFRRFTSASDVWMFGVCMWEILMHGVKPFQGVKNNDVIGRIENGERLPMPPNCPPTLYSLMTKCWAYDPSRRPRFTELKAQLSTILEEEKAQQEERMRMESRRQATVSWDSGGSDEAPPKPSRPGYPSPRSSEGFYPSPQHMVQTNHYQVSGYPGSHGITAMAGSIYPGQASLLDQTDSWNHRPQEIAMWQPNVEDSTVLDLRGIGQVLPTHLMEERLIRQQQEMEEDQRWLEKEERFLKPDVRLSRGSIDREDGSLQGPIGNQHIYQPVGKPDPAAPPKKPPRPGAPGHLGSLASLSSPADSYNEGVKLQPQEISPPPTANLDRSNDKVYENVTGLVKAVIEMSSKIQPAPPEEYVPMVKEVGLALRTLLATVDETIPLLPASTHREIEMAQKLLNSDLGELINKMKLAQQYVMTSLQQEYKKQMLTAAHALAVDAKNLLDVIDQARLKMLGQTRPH

[4] = system: Fibrinogen (Alexa647-labelled); assay: fibrinogen binders on compound microarrays, profiling panel, artefact control for SMM control-protein annotation, biochemical, small-molecule microarray, 635/667 nm fluorescence (AID 1131); settings: fibrinogen-A647 binding fluorescence, higher = more signal;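 note: z-score merges 667 nm fluorescence with per-spot signal-to-noise over triplicate slides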
[5] = molecular target: Follistatin (Homo sapiens) (UniProt P19883); assay: follistatin binders on small-molecule microarrays, primary screen, biochemical, small-molecule microarray, 635/667 nm fluorescence (AID 1132); settings: FST binding, 635 nm fluorescence, higher = more signal
Sequence of Follistatin (Homo sapiens) (P19883 whole entry, looked up): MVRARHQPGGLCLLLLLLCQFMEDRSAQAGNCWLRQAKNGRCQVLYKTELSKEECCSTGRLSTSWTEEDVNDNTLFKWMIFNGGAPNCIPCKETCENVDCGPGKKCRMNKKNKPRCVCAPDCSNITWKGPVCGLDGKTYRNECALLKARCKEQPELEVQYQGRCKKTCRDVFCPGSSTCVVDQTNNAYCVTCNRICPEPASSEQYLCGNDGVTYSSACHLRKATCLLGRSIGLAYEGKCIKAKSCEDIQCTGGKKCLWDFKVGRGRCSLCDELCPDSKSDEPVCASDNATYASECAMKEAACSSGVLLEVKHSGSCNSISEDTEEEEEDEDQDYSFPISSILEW

[6] = molecular target: Fibroblast growth factor 2 (Homo sapiens) (UniProt P09038); assay: FGF2 binders on small-molecule microarrays, primary screen, biochemical, small-molecule microarray, 635/667 nm fluorescence (AID 1133); settings: small-molecule microarray binding, FGF2, fluorescence 635/667; higher = more signal
Sequence of Fibroblast growth factor 2 (Homo sapiens) (P09038 whole entry, looked up): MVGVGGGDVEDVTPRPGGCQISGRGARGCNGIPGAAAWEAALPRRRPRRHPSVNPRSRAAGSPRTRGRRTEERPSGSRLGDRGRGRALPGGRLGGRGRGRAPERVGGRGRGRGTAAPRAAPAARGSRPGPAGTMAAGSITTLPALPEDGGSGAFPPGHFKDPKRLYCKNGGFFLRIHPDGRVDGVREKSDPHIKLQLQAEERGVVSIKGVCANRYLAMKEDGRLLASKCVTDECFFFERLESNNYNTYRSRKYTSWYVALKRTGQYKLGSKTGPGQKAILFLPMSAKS

[7] = mitochondrial membrane potential change in A549 cells, profiling panel, cell-based, JC-1 fluorescence, basal, 24 h, 100 nL (AID 1138); settings: higher = more signal;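 note: A549 lung adenocarcinoma cells under basal conditions with no added stimulus; test concentration not given here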
Lefty1 = Lefty1 binders on small-molecule microarrays, primary screen, biochemical, small-molecule microarray, 635/667 nm fluorescence (AID 1139); settings: small-molecule microarray binding, fluorescence 635/667; higher = more signal
[8] = system: wheat germ agglutinin (Triticum aestivum), Alexa647-labelled; assay: wheat germ agglutinin binders on compound microarrays, profiling panel, artefact control for SMM control-protein annotation, biochemical, small-molecule microarray, 635/667 nm fluorescence (AID 1140); settings: WGA-A647 binding, 635 nm fluorescence, higher = more signal;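 note: score merges 667 nm feature emission with signal to noise over triplicate slides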
[9] = molecular target: Luciferin 4-monooxygenase (Photinus pyralis) (UniProt P08659); assay: firefly luciferase enzyme inhibitors, primary screen, biochemical, luminescence, purified enzyme, 2006 set (AID 1141); settings: SteadyGlo luminescence, 30 min, higher = more signal, called active from +8 up or from −8 down;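 note: cell-free assay with purified firefly luciferase at 100 ng per well in PBS; test concentration not given here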
Sequence of Luciferin 4-monooxygenase (Photinus pyralis) (P08659 whole entry, looked up): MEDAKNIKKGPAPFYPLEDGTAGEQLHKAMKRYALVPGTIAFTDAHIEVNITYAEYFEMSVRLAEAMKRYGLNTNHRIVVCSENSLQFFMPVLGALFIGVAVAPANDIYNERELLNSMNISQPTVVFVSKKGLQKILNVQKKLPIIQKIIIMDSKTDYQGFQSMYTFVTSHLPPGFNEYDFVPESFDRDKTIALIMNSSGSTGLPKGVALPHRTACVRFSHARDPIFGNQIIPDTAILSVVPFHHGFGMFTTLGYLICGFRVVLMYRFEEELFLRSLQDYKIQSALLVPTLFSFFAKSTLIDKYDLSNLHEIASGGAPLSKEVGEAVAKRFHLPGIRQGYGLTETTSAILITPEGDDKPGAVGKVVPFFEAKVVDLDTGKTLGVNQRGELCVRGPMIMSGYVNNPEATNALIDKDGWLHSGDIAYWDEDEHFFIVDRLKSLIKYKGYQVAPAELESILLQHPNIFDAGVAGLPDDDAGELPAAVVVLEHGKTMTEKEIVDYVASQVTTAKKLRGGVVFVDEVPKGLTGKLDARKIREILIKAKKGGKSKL

SMILES	composite z-score [1]	composite z-score [2]	composite z-score [3]	composite z-score [4]	composite z-score [5]	composite z-score [6]	z-score [7]	composite z-score (Lefty1)	composite z-score [8]	z-score [9]
C=CCNC(=O)[C@H]1[C@@H]2C(=O)O[C@@H](c3ccccc3)[C@@H](c3ccccc3)N2[C@@H](c2ccc(O)cc2)[C@]12C(=O)N(C(=O)OCCOC)c1ccc(C#CCCO)cc12	1.03	-0.0757	0.38	0.288	0.448	0.748	0.956	-0.0874	-0.163	-0.923 (inactive)
COC(=O)C1=CC(CCCO)=CC(C2CC2)N(Cc2sc3ccccc3c2Cl)C=C1C(=O)OC (stereo not given)	3.11	1.25	1.31	1.04	0.939	0.0634	1.14	0.222	0.728	-0.96 (inactive)
COc1ccc(C#Cc2ccc3c(c2)[C@]2(C(=O)N3)[C@H](c3ccc(O)cc3)N3[C@H](c4ccccc4)[C@H](c4ccccc4)OC(=O)[C@H]3[C@@H]2C(=O)NC[C@H](O)c2ccccc2)cc1	1.35	1.21	0.32	0.556	1.03	0.487	-1.26	0.751	1.01	-0.835 (inactive)
CN(C)CCCNC(=O)[C@@]1(Cc2ccccc2I)c2ccccc2C(=O)N(Cc2ccccc2C(F)(F)F)[C@H]1c1ccc(CO)cc1	0.984	0.794	0.17	0.836	-0.781	-1.16	0.117	-0.406	-0.203	0.606 (inactive)
COCCOC(=O)N1C(=O)[C@@]2(c3cc(C#CC4=CCCCC4)ccc31)[C@H](C(=O)N1CCc3cc(OC)c(OC)cc3C1)[C@H]1C(=O)O[C@H](c3ccccc3)[C@H](c3ccccc3)N1[C@@H]2c1ccccc1OCCO	-0.13	0.487	-0.106	0.061	1.29	1.66	-1.11	1	0.747	-1.62 (inactive)
CC(C)(C)OC(=O)CC[C@@]1(C(=O)O)N=C(c2ccc(OCCCO)cc2)O[C@@H]1c1ccccc1N=[N+]=[N-]	1.5	0.826	2.08	0.482	0.589	-0.349	-1.49	-0.666	1.28	-12.1 (active)
CC(C)(C)N1CC=CC23O[C@@H]4/C=C\CCCOC(=O)C4[C@H]2C(=O)N(CCO)[C@@H]3C1=O (stereo not given in full)	0.543	0.193	0.19	-0.233	-0.993	-0.57	-0.913	-0.86	0.0851	0.885 (inactive)
Cc1ccc(S[C@]2(C(=O)NCC(C)C)CC(=O)N(Cc3ccccc3)[C@@H]2c2ccc(CO)cc2I)cc1	1.38	0.904	0.139	0.312	1.27	0.564	1.03	0.536	0.503	-0.56 (inactive)
COCC(=C=CC[C@@H](O)c1ccc(CO)o1)CCO	-0.145	0.114	-0.29	-0.23	1.24	0.958	-0.0212	1.24	0.43	-0.877 (inactive)
NCCCCCNC(=O)[C@H]1C[C@H]2C(=O)NCC(=O)N2[C@H]1c1cccc(OCCO)c1	0.524	0.817	0.369	0.909	1.26	1.08	0.431	1.5	0.739	0.199 (inactive)
[N-]=[N+]=NCc1ccccc1C[C@]1(C(=O)O)N=C(c2ccc(OCCCO)cc2)O[C@H]1c1ccccc1	1.29	1.13	0.165	0.687	0.0944	0.87	0.0539	-1.43	1.2	0.414 (inactive)
COc1cc2c(cc1O)C(C)N(Cc1cccc(OC(F)(F)F)c1)CC2 (stereo not given)	1.72	1.13	-0.135	0.966	0.659	-0.258	-0.681	0.108	0.984	1.35 (inactive)
COc1ccc([Si](C)(C)[C@H]2[C@H](CCn3cc([C@H](O)c4ccccc4)nn3)O[C@@]3(C(=O)N(Cc4cccc(N5CCC5=O)c4)c4ccccc43)[C@@H]2C)cc1	0.396	0.302	-0.0817	0.435	1.34	1.54	2.35	0.811	0.219	-0.719 (inactive)
COCCOC(=O)N1C(=O)[C@@]2(c3cc(C#CCNC(N)=O)ccc31)[C@H](C(=O)N1CCN(c3ncccn3)CC1)[C@H]1C(=O)O[C@H](c3ccccc3)[C@H](c3ccccc3)N1[C@@H]2c1ccccc1OCCO	1.24	1.07	0.261	0.797	1.37	0.406	-1.55	0.889	0.749	1.05 (inactive)
COc1ccc([Si](C)(C)[C@H]2[C@H](CC(=O)N(CCO)Cc3ccccc3)O[C@@]3(C(=O)N(Cc4cccc(N5CCC5=O)c4)c4ccccc43)[C@@H]2C)cc1	2.18	1.03	0.222	0.279	1.12	1.68	-0.166	1.33	0.767	0.272 (inactive)
COc1c(C)cc(-c2cc3c(c(-c4ccc(Oc5ccccc5)cc4)n2)[Si](C(C)C)(C(C)C)OC3)cc1C	-0.271	-0.582	-0.0939	-0.551	-0.228	0.515	0.577	0.38	-0.0472	0.279 (inactive)
CC(C)NC(=O)[C@@H]1c2ccccc2C(=O)N(Cc2ccccc2)[C@H]1c1ccc(CO)cc1	0.166	0.482	0.512	-0.367	-0.797	0.394	0.484	-1.54	0.826	0.413 (inactive)
